Data published in PubChem BioAssay (Tox21).
Records with an inconclusive call do not appear. Activity calls are given as the source filed them. Unless noted, calls come from the whole dose curve; as a rule, active = well fitted curve in the direction sought with a large enough effect in the repeat runs; inconclusive = weak or mixed curves; inactive = no such curve, though single readings can be large; an effect the other way counts as inactive or inconclusive.

Columns and labels:
[1] = qHTS assay to identify small molecule agonists of the NFkB signaling pathway (AID 1159509; active = well fitted curve in the direction sought with a large enough effect in the signal ratio in the repeat runs, not every such curve was filed as active; the % refers to the signal ratio; note: series mostly up to about 61 µM)
Procedure, shortened: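 Beta-lactamase reporter assay run in quantitative high-throughput format on an NF-kB-responsive ME-180 line, with 5 hr compound treatment and a FRET-based blue/green fluorescence readout.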

[2] = qHTS assay to identify small molecule agonists of the NFkB signaling pathway - cell viability counter screen (AID 1159515; calls by dose curve; note: series mostly up to about 61 µM; nearly all actives have a fitted effect of over 55% in size)
Procedure, shortened: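 Parallel cytotoxicity counter screen in ME-180 cells carrying an NFkB-response-element beta-lactamase reporter, 2,000 cells/well. Compound exposure lasted 5 hr at 37 C, 5% CO2. Cell viability was quantified by CellTiter-Glo luminescence.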

[3] = qHTS assay to identify small molecule agonists of the endoplasmic reticulum stress response signaling pathway (AID 1159516; active = well fitted activation curve with a large enough effect in the signal ratio in the repeat runs, not every such curve was filed as active; the % refers to the signal ratio)
Procedure, shortened: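 Using a HeLa line with an ESRE-driven beta-lactamase gene, agonist activity was measured by FRET substrate fluorescence (460 and 530 nm emission) after cells were treated with compounds for 5 hr at 37 C and 5% CO2.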

[4] = qHTS assay to identify small molecule agonists of the endoplasmic reticulum stress response signaling pathway - cell viability counter screen (AID 1159517; calls by dose curve;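 note: HeLa cells carrying an ER stress response element beta-lactamase reporter; series mostly up to about 61 µM; nearly all actives have a fitted effect of over 50% in size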)
Procedure, shortened: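 After overnight attachment, ESRE-bla HeLa cells were treated with Tox21 library compounds for 5 hr. CellTiter-Glo luminescence, read 30 min post-addition at room temperature, reported viability.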

[5] = biological target: Nuclear receptor ROR-gamma (Homo sapiens) (UniProt P51449); assay: qHTS assay to identify small molecule antagonists of the retinoid-related orphan receptor gamma (ROR-gamma) signaling pathway (AID 1159521;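 note: CHO cells with doxycycline inducible ROR-gamma driving an RORE luciferase reporter; top concentration of the series differs between compounds; nearly all actives have a fitted effect of over 50% in size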)
Procedure, shortened: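 Tet-on ROR-gamma CHO cells with ROR response element-luciferase reporter; compounds added 2 hr before 1 uM doxycycline induction, then 16 hr at 37 C. Antagonism scored as decreased ONE-Glo luminescence.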

[6] = qHTS assay to identify small molecule agonists of the AP-1 signaling pathway - cell viability counter screen (AID 1159525; calls by dose curve; note: nearly all actives have a fitted effect of over 55% in size)
Procedure, shortened: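 Intracellular ATP by Cell Titer Glo luminescence (30 min, RT) in the same ME-180 AP-1-bla wells after the 5 h compound exposure at 37 °C. Normalised to tetra n-octyl ammonium bromide and DMSO controls.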

[7] = qHTS assay to identify small molecule agonists of the AP-1 signaling pathway (AID 1159526; calls by dose curve)
[8] = qHTS assay to identify small molecule agonists of the RXR signaling pathway - cell viability counter screen (AID 1159529); note: series mostly up to about 77 µM; nearly all actives have a fitted effect of over 50% in size
Procedure, shortened: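 RXR-alpha-UAS-bla HEK 293T cells in medium with 2% charcoal-stripped FBS were pre-incubated 5 hr, then compound-treated 16 hr at 37 C. Viability was read by CellTiter-Glo luminescence in the same wells as the beta-lactamase assay, with tetraoctyl ammonium bromide as positive control.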

[9] = qHTS assay to identify small molecule antagonists of the retinoid acid receptor (RAR) signaling pathway - cell viability counter screen (AID 1159551); note: nearly all actives have a fitted effect of over 35% in size
Procedure, shortened: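 ATP-based viability, C3RL4 cells, 6 h at 37 C with 1 uM final retinol co-added after compound; luminescence read 30 min post CellTiter-Glo, RT.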

[10] = qHTS assay to identify small molecule antagonists of the estrogen related receptor (ERR) signaling pathway from Tox21 library - cell viability counter screen (AID 1224834); note: nearly all actives have a fitted effect of over 30% in size
Procedure, shortened: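 Compounds in DMSO were pinned onto ERR cells that had been incubated for 6 h, and the plates were held at 37 C for 17.5 h. CellTiter-Fluor reagent was then added and fluorescence was measured after 30 min.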

[11] = biological target: Retinoic acid receptor RXR-alpha (Homo sapiens) (UniProt P19793); assay: qHTS assay to identify small molecule agonists of the RXR signaling pathway (AID 1159527; calls by dose curve; note: nearly all actives have a fitted effect of over 35% in size)
Chain of Retinoic acid receptor RXR-alpha (Homo sapiens) (P19793 whole entry, looked up): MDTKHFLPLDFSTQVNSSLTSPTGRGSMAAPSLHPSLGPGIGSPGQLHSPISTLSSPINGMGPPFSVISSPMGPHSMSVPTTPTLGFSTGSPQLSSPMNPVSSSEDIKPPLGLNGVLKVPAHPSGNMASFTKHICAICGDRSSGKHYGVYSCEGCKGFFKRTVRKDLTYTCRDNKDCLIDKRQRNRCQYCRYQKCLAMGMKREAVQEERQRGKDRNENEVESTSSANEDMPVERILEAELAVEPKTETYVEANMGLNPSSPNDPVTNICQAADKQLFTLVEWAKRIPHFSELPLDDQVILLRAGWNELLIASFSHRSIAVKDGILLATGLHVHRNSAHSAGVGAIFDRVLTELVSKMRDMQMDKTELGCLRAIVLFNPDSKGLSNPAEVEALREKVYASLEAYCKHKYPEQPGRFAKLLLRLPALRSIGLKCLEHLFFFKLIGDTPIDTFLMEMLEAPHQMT
Procedure, shortened: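 GeneBLAzer RXR-alpha-UAS-bla HEK 293T cells in 2% charcoal-stripped FBS medium were exposed to compounds for 16 hr at 37 C in agonist mode. Beta-lactamase reporter read as 460/530 nm FRET ratio after 2 hr substrate loading.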

[12] = qHTS assay to identify small molecule antagonists of the vitamin D receptor (VDR) signaling pathway - cell viability counter screen (AID 743225); note: nearly all actives have a fitted effect of over 50% in size
Procedure, shortened: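 VDR-UAS-bla HEK 293T cells were plated and incubated 4 h at 37C, then dosed with compound plus 3 nM (final) 1-alpha,25-dihydroxyvitamin D3 for 16 h. After the 2 h beta-lactamase read, viability in the same wells was read as CellTiter-Glo luminescence after 30 min at room temperature.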

[13] = qHTS assay to identify small molecule antagonists of the retinoic acid receptor (RAR) signaling pathway (AID 1159552; note: nearly all actives have a fitted effect of over 50% in size)
Procedure, shortened: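 Retinol signaling pathway inhibitors screened in C3RL4 RARE-luciferase reporter cells seeded overnight at 37 C, then compounds added with 1 uM (final) retinol as pathway substrate. After 6 hr at 37 C, luciferase luminescence read after 30 min at room temperature.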

[14] = qHTS assay to identify small molecule agonists of the retinoic acid receptor (RAR) signaling pathway (AID 1159553)
Procedure, shortened: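 Quantitative high-throughput format: the Tox21 10K library was tested on C3RL4 RARE-luciferase cells for 6 hr at 37 C and 5% CO2, with luminescence measured after a 30 min room-temperature reagent step.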

[15] = qHTS assay to identify small molecule antagonists of the estrogen related receptor (ERR) signaling pathway - cell viability counter screen (AID 1224818);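 note: series mostly up to about 46 µM; viability measured after 17.5 h of compound exposure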
Procedure, shortened: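 Quantitative high-throughput viability counter screen in ERR cells. Compounds (DMSO) incubated 17.5 h at 37 C; read-out was CellTiter-Fluor fluorescence.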

[16] = qHTS assay to identify small molecule antagonists of the estrogen related receptor signaling pathway with the pleiotropic PPARgamma coactivator (PGC) cell viability counter screen (AID 1224822; note: series mostly up to about 46 µM)
Procedure, shortened: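 Cytotoxicity in the PGC/ERR cell line is assessed with CellTiter-Fluor, read as fluorescence intensity 30 min after reagent addition, following 17.5 h compound treatment at 37 C.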

[17] = qHTS assay to identify small molecule antagonists of the retinoid-related orphan receptor gamma (ROR-gamma) signaling pathway - cell viability counter screen (AID 1159520); note: nearly all actives have a fitted effect of over 50% in size
Procedure, shortened: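 Cytotoxicity was read from cellular ATP (CellTiter-Glo luminescence) after 16 hr at 37 C with 1 uM doxycycline induction. The inducer was added 2 hr after compound transfer to Tet-on ROR gamma CHO cells.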

Measured: Potency

NC(=O)O
inactive: [1] | [2] | [3] | [4] | [5] | [6] | [7] | [8] | [9] | [10]

COc1cc(OC)nc(Sc2cccc(Cl)c2C(=O)O)n1
inactive: [1] | [2] | [3] | [4] | [5] | [6] | [7] | [11] | [9] | [10]

Cc1coc2c1CCC(C)C2 (configuration not stated)
inactive: [12] | [1] | [2] | [3] | [4] | [5] | [6] | [7] | [11] | [8] | [9] | [10]

ClCC(Cl)(Cl)Cl
inactive: [12] | [1] | [2] | [3] | [4] | [6] | [7] | [11] | [8] | [9] | [13] | [14] | [10]

O=C(NCO)NCO
inactive: [1] | [2] | [3] | [4] | [5] | [6] | [7] | [11] | [8] | [9] | [10]

CCOC(=O)C(c1c(O)c2ccccc2oc1=O)c1c(O)c2ccccc2oc1=O
inactive: [1] | [2] | [3] | [4] | [5] | [6] | [7] | [11] | [8] | [9] | [10]

CNC(=O)O/N=C(\C)SC
inactive: [12] | [1] | [2] | [3] | [4] | [5] | [6] | [7] | [11] | [9] | [10]

CCC(C)(C)c1cc(-n2nc3ccccc3n2)c(O)c(C(C)(C)CC)c1
inactive: [12] | [1] | [2] | [3] | [4] | [5] | [6] | [7] | [11] | [8] | [9] | [14]

O=C(O)c1cccc(Cl)c1
inactive: [12] | [1] | [2] | [3] | [4] | [6] | [7] | [9] | [13] | [14] | [10]

C(CCOCC1CO1)COCC1CO1 (configuration not stated)
inactive: [12] | [1] | [2] | [3] | [4] | [5] | [6] | [7] | [11] | [9] | [13] | [14] | [10]

CSc1ccc(C(=O)C(C)(C)N2CCOCC2)cc1
inactive: [12] | [1] | [2] | [3] | [4] | [6] | [7] | [11] | [8] | [9] | [13] | [14] | [10]

[O]=[Cd]
inactive: [12] | [1] | [2] | [3] | [4] | [5] | [8] | [9] | [10]

CN/C(=N\[N+](=O)[O-])NCC1CCOC1 (configuration not stated)
inactive: [12] | [1] | [2] | [3] | [4] | [5] | [6] | [7] | [11] | [9] | [10]

COc1ccc(C(=O)N2CCCC2=O)cc1
inactive: [12] | [1] | [2] | [3] | [4] | [5] | [6] | [7] | [11] | [8] | [9] | [15] | [16] | [10]

ClCC(Cl)Cl
inactive: [12] | [1] | [2] | [3] | [4] | [5] | [6] | [7] | [11] | [8] | [9] | [10]

CC1CCC(=O)O1 (configuration not stated)
inactive: [12] | [1] | [2] | [3] | [4] | [5] | [6] | [7] | [11] | [8] | [9] | [10]

CCS(=O)(=O)CCSP(=O)(OC)OC
inactive: [1] | [2] | [3] | [4] | [5] | [6] | [7] | [9] | [13] | [14] | [10]

CC(C(=O)c1ccccc1)N(C)C (configuration not stated)
inactive: [1] | [2] | [3] | [17] | [5] | [6] | [7] | [11] | [8] | [9] | [10]

CC(C)COP(=O)(OCC(C)C)OCC(C)C
inactive: [1] | [2] | [3] | [4] | [5] | [6] | [7] | [11] | [8] | [9] | [10]

CS(=O)(=O)c1cc(C(F)(F)F)ccc1C(=O)c1cnoc1C1CC1
inactive: [12] | [1] | [2] | [3] | [4] | [5] | [6] | [7] | [8] | [9] | [13] | [14] | [10]

CN1C[C@@H](NS(=O)(=O)N(C)C)C[C@@H]2c3cccc4c3c(cn4C)C[C@H]21
inactive: [12] | [1] | [2] | [3] | [4] | [5] | [6] | [7] | [9] | [10]

CN1CCC(O)(c2ccc(F)cc2)C(C(=O)c2ccc(F)cc2)C1 (configuration not stated)
inactive: [12] | [1] | [2] | [3] | [4] | [5] | [6] | [7] | [9] | [10]

COC(=O)COc1ccc(Cl)cc1Cl
inactive: [1] | [2] | [3] | [4] | [5] | [7] | [11] | [9] | [13] | [14] | [10]
